According to PubChem BioAssay (EPA / NIEHS):
“And” between values parts separate entries of the source, which are not always exact repeats. Equal entries are not always repeated. Results filed as inconclusive are left out. Some compounds were tested as several samples or in several runs, with calls that do not always agree. The source made the active and inactive calls. Rule for the calls, unless noted: active = hit-call score of the fitted dose curve at least 0.9, where 1 is the maximum; inactive = score below 0.9.

Experiments:
[1] = BSK_BT_PBMCCytotoxicity: PBMC Cytotoxicity Assessment in the BioMAP Diversity Plus: BT Assay (AID 2284225); conditions: primary human B cells with PBMC;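 note: PBMC viability measured by Alamar Blue dye reduction fluorescence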
In short: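 Viability by Alamar Blue reduction (6 h, ex/em 546/580 nm) after 90 h culture of SEB/TSST-1-activated PBMC (20 ng/mL each) given compound 1 h before activation. DMSO served as baseline for curve fitting.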

[2] = read-out: Secreted IgG (sIgG), gene 3500; experiment: BSK_BT_sIgG: BioMAP Diversity Plus: BT Assay for Secreted IgG (sIgG) Biomarker Activity (AID 2284226); conditions: primary human B cells with PBMC
In short: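 ELISA quantitation of secreted IgG from human B cells co-cultured with PBMC, sampled 24 h post-dosing. Values fitted relative to DMSO vehicle as baseline, positive fitting direction.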

[3] = BSK_BT_Bcell_Proliferation: Viability Assessment in the BioMAP Diversity Plus: BT Assay for B cell Proliferation (AID 2284227); conditions: primary human B cells with PBMC
In short: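 SRB-based protein staining (0.1% SRB after 10% TCA fixation, 560 nm) quantifies proliferation in human B cells co-cultured with PBMC, 72 h post-dosing, with signal gain scored relative to DMSO negative control.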

[4] = read-out: Interleukin 6 (IL6), IL6 (gene 3569); experiment: BSK_BT_xIL6: BioMAP Diversity Plus: BT Assay for Interleukin 6 (IL6) Biomarker Activity (AID 2284228); conditions: primary human B cells with PBMC
In short: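 Human B cell plus PBMC co-culture exposed to test chemical for 24 h; secreted IL-6 quantified by Luminex xMAP bead assay. Activity fitted in the positive direction against DMSO as negative control and baseline.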

[5] = read-out: Interleukin 17A (IL17A), IL17A (gene 3605); experiment: BSK_BT_xIL17A: BioMAP Diversity Plus: BT Assay for Interleukin 17A (IL17A) Biomarker Activity (AID 2284229); conditions: primary human B cells with PBMC
In short: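 B cells co-cultured with PBMC were exposed to test chemicals, and secreted IL-17A was quantified 24 h after dosing by Luminex xMAP bead immunoassay. Activity was fitted in the gain direction against DMSO as baseline.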

[6] = read-out: Tumor necrosis factor (Homo sapiens) (UniProt P01375); experiment: BSK_BT_xTNFa: BioMAP Diversity Plus: BT Assay for Tumor necrosis factor alpha (TNF-alpha) Biomarker Activity (AID 2284230); conditions: primary human B cells with PBMC
In short: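 Compounds were added to a B cell plus PBMC co-culture, and after 24 h secreted TNF-alpha was quantified with Luminex xMAP technology, with responses fitted upward from the DMSO control.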

[7] = read-out: Vascular cell adhesion molecule 1 (VCAM1), VCAM1 (gene 7412); experiment: BSK_MyoF_VCAM1: BioMAP Diversity Plus: MyoF Assay for Vascular cell adhesion molecule 1 (VCAM1) Biomarker Activity (AID 2284231); conditions: primary human lung fibroblasts
In short: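 Primary human lung fibroblasts were dosed with test chemical for 24 h, then cell-surface VCAM-1 was measured by ELISA. Activity was fitted in the positive direction against DMSO as negative control and baseline.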

[8] = read-out: Collagen I, COL1A1 (gene 1277); experiment: BSK_MyoF_CollagenI: BioMAP Diversity Plus: MyoF Assay for Collagen I Biomarker Activity (AID 2284238); conditions: primary human lung fibroblasts
In short: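 Human lung fibroblasts were exposed to test chemical for 24 h, then Collagen I was quantified by ELISA. Activity was fitted in the increasing direction against DMSO as the negative control and baseline.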

[9] = read-out: Collagen III, COL3A1 (gene 1281); experiment: BSK_MyoF_CollagenIII: BioMAP Diversity Plus: MyoF Assay for Collagen III Biomarker Activity (AID 2284239); conditions: primary human lung fibroblasts
In short: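 Human lung fibroblasts were dosed with chemicals and, 24 hours later, collagen III was measured by ELISA. Activity was fitted in the positive direction against the DMSO negative-control baseline.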

[10] = CCTE_Mundy_HCI_hNP1_Casp3_7: CCTE's Caspase-Glo 3/7 Assay in human neuroprogenitor cells for Apoptosis, Mundy Lab (AID 2284240)
In short: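 Neuroepithelial-lineage stem cells from WA09 embryonic cells were treated with chemicals after 40–44 h of culture. Twenty-four hours later, caspase-3/7 activation was detected luminescently after a 30 min room-temperature reagent step, with DMSO as baseline.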

[11] = CCTE_Mundy_HCI_hN2_NOG_NeuriteLength: CCTE's Neurite Outgrowth Assay in human hN2 cells for Neurite Length, Mundy Lab (AID 2284220; active = hit-call score of the fitted dose curve at least 0.9, where 1 is the maximum)
In short: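 Using βIII-tubulin immunofluorescence and Hoechst nuclear counterstain, this component quantifies neurite length in hNP1-derived neurons.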

[12] = CCTE_Mundy_HCI_Cortical_Synap_Neur_Matur_CellBodySpotCount: CCTE's Synaptogenesis and Neurite Maturation Assay in rat cortical cells for Cell Body Spot Count, Mundy Lab (AID 2284223)
In short: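 Rat primary cortical cultures received AraC at DIV 5 to arrest glia, were dosed with chemical at DIV 7 with media change, and were fixed at DIV 12 (288.33 h). Synaptophysin puncta on MAP2-positive cell bodies per neuron were counted by high-content imaging versus DMSO.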

[13] = UKN4_HCS_LUHMES_cell_viability: Viability Assessment in the University of Konstanz (UKN) Leist Lab Neurite Outgrowth Assay in human LUHMES cells (UKN4) (AID 2284232)
In short: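 Viability was read by high-content imaging of calcein-AM/H-33342-stained cells after 24 h toxicant exposure, staining included. Cells: human LUHMES on day 2 of dopaminergic differentiation, dosed shortly after attachment; DMSO baseline, bidirectional curve fitting.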

[14] = UKN2_HCS_IMR90_cell_viability: Viability Assessment in the University of Konstanz (UKN) Leist Lab Neural Crest Cell Migration Assay in human induced IMR90 Pluripotent Stem Cells (UKN2) (AID 2284233);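 note: viability of neural crest cells differentiated from IMR90 iPSC measured by calcein-AM fluorescence imaging; cells exposed to compound for 24 h after a 24 h migration phase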
In short: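 cMINC format, iPSC-derived neural crest (IMR90); 24 h migration (EGF/FGF, N2-S), then 24 h toxicant. Calcein-AM/H-33342 stain 30 min; fluorescence intensity by HCS; DMSO-normalised, bidirectional fitting.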

[15] = CCTE_Mundy_HCI_Cortical_NOG_NeuronCount: CCTE's Neurite Outgrowth Assay in rat cortical cells for Neuron Count, Mundy Lab (AID 2284236; active = hit-call score of the fitted dose curve at least 0.9, where 1 is the maximum;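 note: neurons counted by imaging betaIII-tubulin and Hoechst stained cortical cells; cells exposed to compound for about 48 hours before fixation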)
In short: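 Read-out: neuron number by high-content imaging of betaIII-tubulin (Alexa Fluor-488) and Hoechst-labelled rat primary cortical cells.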

[16] = TAMU_PeakParms_SingleDonor1434_QT: Texas A&M University (TAMU) 1.5-hr Human Induced Pluripotent Stem Cell (iPSC)-derived Cardiomyocytes Calcium (Ca+2) Flux Assay for Cardiotoxicity: QT (decay-rise ratio) (AID 2284235; active = hit-call score of the fitted dose curve at least 0.9, where 1 is the maximum)
In short: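 Decay/rise ratio of calcium-flux fluorescence scored after 90 min exposure (37C) of donor 1434 iPSC cardiomyocytes to 0.2–100 uM (0.5% DMSO). Beat-cessation and severe-notch points removed; POD is EC05, a 5% rise over DMSO.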

[17] = CCTE_Mundy_HCI_hNP1_Pro_ResponderAvgInten: CCTE's Proliferation Assay in human neuroprogenitor cells, Mundy Lab (AID 2284224; active = hit-call score of the fitted dose curve at least 0.9, where 1 is the maximum;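 note: human neural progenitor cells hNP1 derived from WA09 embryonic stem cells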)
In short: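 Human neuroprogenitors (hNP1, WA09 lineage) receive test chemical after 40 to 44 hours of attachment. A four-hour BrdU pulse begins twenty hours later, followed by fixation and high content imaging; signal is referenced to DMSO controls.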

[18] = CCTE_Mundy_HCI_Cortical_Synap_Neur_Matur_NeuriteCount: CCTE's Synaptogenesis and Neurite Maturation Assay in rat cortical cells for Neurite Count, Mundy Lab (AID 2284222)
In short: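 Chemical exposure runs DIV 7–12 in rat cortical cultures, glia suppressed by AraC at DIV 5; measurement is at DIV 12. Imaging-derived neurite counts are fitted against DMSO baseline.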

[19] = TAMU_HCS_1.5hr_SingleDonor1434_Cytotoxicity: Cytotoxicity Assessment using High-content Screening (HCS) Fluorescent Imaging for the Texas A&M University (TAMU) 1.5-hr Human Induced Pluripotent Stem Cell (iPSC)-derived Cardiotoxicity Assay (AID 2284234; active = hit-call score of the fitted dose curve at least 0.9, where 1 is the maximum)
In short: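 Nuclear counts from Hoechst 33342 imaging define cytotoxicity here, with EC10 (10% cell-count loss relative to DMSO) as point of departure. iPSC cardiomyocytes received 0.2-100 uM test chemical in 0.5% DMSO for 1.5 h at 37 C.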

[20] = CCTE_Mundy_HCI_Cortical_NOG_BPCount: CCTE's Neurite Outgrowth Assay in rat cortical cells for Branch Point Count, Mundy Lab (AID 2284237);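 note: branch points counted about two days after chemical exposure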
In short: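 Measured 50.33 h after dosing, this morphology endpoint uses rat primary cortical cultures labelled for betaIII-tubulin. Branch points are quantified by high-content imaging, with DMSO as negative control and baseline.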

Measured: AC50

Chain of Tumor necrosis factor (Homo sapiens) (P01375 whole entry, looked up): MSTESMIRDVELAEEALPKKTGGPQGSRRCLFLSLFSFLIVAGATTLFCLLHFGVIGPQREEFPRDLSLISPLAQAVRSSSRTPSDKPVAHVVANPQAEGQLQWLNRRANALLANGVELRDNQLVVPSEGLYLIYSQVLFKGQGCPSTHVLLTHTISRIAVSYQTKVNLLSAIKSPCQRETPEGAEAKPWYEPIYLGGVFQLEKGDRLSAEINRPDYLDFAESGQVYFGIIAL

NCC(F)(F)C(F)(F)C(F)(F)C(F)(F)C(F)(F)C(F)(F)C(F)(F)F
inactive: [1] | [2] | [3] | [4] | [5] | [6] | [7] | [8] | [9]

CCCCCCCCCCCCCC[N+](C)(C)C
active: [1] 11.5 µM | [2] 45.3 nM | [3] 2.81 µM | [4] 4.27 µM | [5] 1.48 µM | [6] 2.59 µM | [7] 3.84 µM | [8] 1.5 µM | [9] 1.85 µM

OCCC(F)(F)C(F)(F)C(F)(F)C(F)(F)C(F)(F)C(F)(F)F
inactive: [1] | [2] | [3] | [4] | [5] | [6] | [7] | [8] | [9] | [10]
active: [1] 30 µM | [4] 49.1 µM | [5] 43.1 µM | [6] 41.4 µM | [8] 54.6 µM

CN1CCC[C@H]1c1cccnc1
inactive: [11] | [12] | [13] | [14] | [15] | [10]

c1ccc2c(c1)ccc1ccccc12
inactive: [16]

OCCC(F)(F)C(F)(F)C(F)(F)C(F)(F)C(F)(F)C(F)(F)C(F)(F)C(F)(F)F
inactive: [17] | [10]
active: [1] 43.4 µM and 40.7 µM | [2] 50.6 µM and 53.6 µM | [3] 45.1 µM and 45.8 µM | [4] 53.1 µM and 52.6 µM | [5] 44.1 µM and 43.9 µM | [6] 45.5 µM and 41.3 µM | [7] 13.4 µM and 9.75 µM | [8] 19.8 µM and 17.2 µM | [9] 14.5 µM and 10 µM

c1ccc2c(c1)Cc1ccccc1-2
inactive: [16]

C[C@@H]1C[C@H]2[C@@H]3CCC4=CC(=O)C=C[C@]4(C)[C@@]3(F)[C@@H](O)C[C@]2(C)[C@@]1(O)C(=O)COP(=O)(O)O
inactive: [1] | [2] | [3] | [7] | [8] | [9]
active: [1] 0.485 µM | [4] 863 nM and 1.34 µM | [5] 0.1 µM | [6] 245 nM and 100 nM

c1ccc2cc3c(ccc4ccccc43)cc2c1
inactive: [16]

CC#C[C@]1(O)CC[C@H]2[C@@H]3CCC4=CC(=O)CCC4=C3[C@@H](c3ccc(N(C)C)cc3)C[C@@]21C
inactive: [13] | [19]
active: [18] 17.9 µM and 23.1 µM | [12] 16.7 µM and 24.8 µM | [17] 18 µM and 23.2 µM | [14] 16.5 µM and 8.62 µM | [15] 69.2 µM and 15 µM | [20] 26.2 µM and 24.2 µM | [10] 13.5 µM and 18.4 µM

CC1=C(/C=C/C(C)=C/C=C/C(C)=C/C(=O)O)C(C)(C)CCC1
inactive: [12] | [14] | [15] | [10]
active: [11] 0.417 µM | [13] 48 µM

FC(F)(I)C(F)(F)C(F)(F)C(F)(F)C(F)(F)C(F)(F)I
active: [1] 25.6 µM [middle of 5 runs] | [3] 20.6 µM [middle of 5 runs] | [6] 21.2 µM [middle of 5 runs] | [7] 5.28 µM [middle of 5 runs] | [8] 4.42 µM [middle of 5 runs] | [9] 4.38 µM [middle of 5 runs]

C=C(C)C(=O)OCCC(F)(F)C(F)(F)C(F)(F)C(F)(F)C(F)(F)C(F)(F)F
inactive: [17] | [1] | [2] | [3] | [4] | [5] | [6] | [7] | [8] | [9] | [10]
